From PubChem BioAssay (NCATS) come the findings set out here.

Assay [1] addresses Tyrosyl-DNA phosphodiesterase 1 (Homo sapiens) (UniProt Q9NUW8). The assay can be described thus: Confirmation Assay for Inhibitors of Tyrosyl-DNA Phosphodiesterase (TDP1) (AID 489007). Also: potency is read from the fitted curve at half-maximal effect; nearly all actives have a fitted effect of over 40% in size. The conditions noted are these: recombinant human TDP1 enzymatic activity, dose-response. A digest of the protocol:
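Tdp1 1 nM + cpd, 15 min RT; add biotin/phosphotyrosine-FITC oligo 15 nM, 5 min RT; add AS donor/acceptor beads 10 ug/ml, 10 min RT; read AlphaScreen. No-enzyme wells = max signal.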

Assay [2] deals with Glucocorticoid receptor (Homo sapiens) (UniProt P04150). Nature of the assay: GR-EFC Redistribution (AID 451; calls by dose curve; also: potency is read from the fitted curve at half-maximal effect). The following applies: CHO-K1 GR-EFC translocation, beta-gal luminescence, 2 h. The method, boiled down:
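CHO-K1 cells stably expressing nuclear-localized β-gal enzyme acceptor and GR fused C-terminally to the enzyme donor fragment; ligand-driven nuclear translocation restores β-gal by complementation. Compounds titrated up to 46 uM final, 2 h at 37 °C; luminescence read.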

For assay [3], the target named is 3',5'-cyclic-AMP phosphodiesterase 4B (Homo sapiens) (UniProt Q07343). The assay can be described thus: qHTS Assay for Inhibitors of PDE-IV (AID 607; active = well fitted activation curve with a large enough effect in the main read-out, with a control signal flat, not every such curve was filed as active; also: potency is read from the fitted curve at half-maximal effect). The following applies: HEK293 ACTOne CNG channel cells, membrane potential fluorescence; series mostly up to 22.9 µM. A digest of the protocol: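 HEK293 ACTOne cells with CNG channel (1000/well), endogenous PDE4; membrane potential dye, compounds up to 22.9 uM final. Fluorescence Ex 535/Em 590; RO 20-1724 (100 uM final) as reference.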
Chain of 3',5'-cyclic-AMP phosphodiesterase 4B (Homo sapiens) (Q07343 whole entry, looked up): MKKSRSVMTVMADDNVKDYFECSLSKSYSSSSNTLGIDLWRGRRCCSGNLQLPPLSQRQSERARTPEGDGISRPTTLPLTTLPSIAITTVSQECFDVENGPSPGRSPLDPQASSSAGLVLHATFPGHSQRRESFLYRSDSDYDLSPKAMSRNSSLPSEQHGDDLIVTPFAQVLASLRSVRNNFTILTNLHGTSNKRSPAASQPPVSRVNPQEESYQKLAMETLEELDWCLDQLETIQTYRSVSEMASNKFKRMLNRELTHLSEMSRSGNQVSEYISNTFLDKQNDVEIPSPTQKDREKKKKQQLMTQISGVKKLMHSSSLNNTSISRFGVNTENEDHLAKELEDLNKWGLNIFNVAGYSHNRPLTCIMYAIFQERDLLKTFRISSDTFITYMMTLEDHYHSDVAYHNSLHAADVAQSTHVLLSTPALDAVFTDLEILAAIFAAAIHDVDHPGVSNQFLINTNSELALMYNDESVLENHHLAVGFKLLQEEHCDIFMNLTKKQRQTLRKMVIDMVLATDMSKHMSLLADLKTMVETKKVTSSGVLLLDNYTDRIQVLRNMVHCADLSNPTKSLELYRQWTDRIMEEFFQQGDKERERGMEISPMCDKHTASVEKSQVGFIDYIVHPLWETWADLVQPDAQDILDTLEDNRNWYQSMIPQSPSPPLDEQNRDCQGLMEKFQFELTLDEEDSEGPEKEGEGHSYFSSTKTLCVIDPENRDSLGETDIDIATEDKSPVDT
Background: Quantitative high-throughput screening tests each substance at several concentrations.

In assay [4] the target is Cytochrome P450 2C9 (Homo sapiens) (UniProt P11712). Nature of the assay: qHTS Assay for Inhibitors and Substrates of Cytochrome P450 2C9 (AID 883). Also: nearly all actives have a fitted effect of over 60% in size. The conditions noted are these: recombinant CYP2C9, luciferin-H luminescence, 60 min; series mostly up to 57.1 µM. A digest of the protocol: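 A luminogenic readout tracked human CYP2C9 (10nM) converting deoxyluciferin (100uM, at KM) in 25mM KPO4 during 60 min at 37C with regenerated NADPH. Values normalized to 57uM sulphaphenazole as complete inhibition.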
Chain of Cytochrome P450 2C9 (Homo sapiens) (P11712 whole entry, looked up): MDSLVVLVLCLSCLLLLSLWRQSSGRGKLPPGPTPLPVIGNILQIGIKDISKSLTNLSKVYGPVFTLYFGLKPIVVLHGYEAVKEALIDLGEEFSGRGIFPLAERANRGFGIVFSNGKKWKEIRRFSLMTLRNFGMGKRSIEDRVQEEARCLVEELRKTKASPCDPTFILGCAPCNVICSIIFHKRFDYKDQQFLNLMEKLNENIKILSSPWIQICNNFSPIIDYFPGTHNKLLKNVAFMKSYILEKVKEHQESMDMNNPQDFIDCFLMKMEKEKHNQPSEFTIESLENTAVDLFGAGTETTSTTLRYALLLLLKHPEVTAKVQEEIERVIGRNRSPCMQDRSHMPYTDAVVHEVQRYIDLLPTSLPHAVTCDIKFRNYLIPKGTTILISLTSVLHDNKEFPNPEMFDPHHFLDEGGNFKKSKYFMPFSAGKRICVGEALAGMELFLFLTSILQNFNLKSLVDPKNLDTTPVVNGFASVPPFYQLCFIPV

Assay [5] addresses Cytochrome P450 2D6 (Homo sapiens) (UniProt P10635). The assay can be described thus: qHTS Assay for Inhibitors and Substrates of Cytochrome P450 2D6 (AID 891).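 Also: luciferin methyl ether substrate demethylated by CYP2D6 with NADPH regeneration; nearly all actives have a fitted effect of over 60% in size.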 The following applies: recombinant CYP2D6, luciferin-ME EGE luminescence; series mostly up to 57.1 µM. The method, boiled down: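 Human CYP2D6 (5 nM) with 30 uM Luciferin-ME EGE (at Km) in 100 mM KPO4, compound preincubated 10 min, then NADPH regeneration system for 60 min at room temperature. Luciferin read by luminescence; normalized to 1.43 uM quinidine.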

Assay [6] deals with Cytochrome P450 2C19 (Homo sapiens) (UniProt P33261). Nature of the assay: qHTS Assay for Inhibitors and Substrates of Cytochrome P450 2C19 (AID 899). Also: nearly all actives have a fitted effect of over 60% in size. The conditions noted are these: recombinant CYP2C19, luciferin-H EGE luminescence; series mostly up to 57.1 µM. The method, boiled down:
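NADPH-dependent conversion of Luciferin-H EGE (10uM, at KM) by 5nM enzyme in 50mM KPO4, 60 min at 37C following 10 min compound preincubation. Stopped with luciferin detection buffer; luminescence read after 20 min.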

The target in assay [7] is Mitogen-activated protein kinase 10 (Mus musculus) (UniProt Q61831). The assay can be described thus: JNK3 AlphaScreen Assay (AID 530; active = well fitted curve in either direction with a large enough effect, not every such curve was filed as active;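 also: kinase came from lysate of stimulated human HepG2 cells; signal reports phosphorylation of biotinylated GST-cJun 1-79 at Ser73 with 10 µM ATP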). The following applies: JNK3 lysate, c-Jun phosphorylation; series mostly up to 57.1 µM. A digest of the protocol: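 Inhibitors reduce antibody binding to phosphorylated biotin-cJun, lowering AlphaScreen luminescence. Lysates from HepG2 cells pre-activated by IL-1beta plus TNF-alpha supplied JNK3; compounds were titrated.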

A number with no mark means an inactive call. Inconclusive results are not listed. Calls of active or inactive are those of the source. Unless noted, calls follow the shape of the dose curve; as a rule, active = well fitted curve in the direction sought with a large enough effect; inconclusive = small, poorly fitted or top-dose-only effect, or another doubt; inactive = no such curve, though single readings can be large; an effect the other way counts as inactive or inconclusive.

Chain of Cytochrome P450 2D6 (Homo sapiens) (P10635 whole entry, looked up): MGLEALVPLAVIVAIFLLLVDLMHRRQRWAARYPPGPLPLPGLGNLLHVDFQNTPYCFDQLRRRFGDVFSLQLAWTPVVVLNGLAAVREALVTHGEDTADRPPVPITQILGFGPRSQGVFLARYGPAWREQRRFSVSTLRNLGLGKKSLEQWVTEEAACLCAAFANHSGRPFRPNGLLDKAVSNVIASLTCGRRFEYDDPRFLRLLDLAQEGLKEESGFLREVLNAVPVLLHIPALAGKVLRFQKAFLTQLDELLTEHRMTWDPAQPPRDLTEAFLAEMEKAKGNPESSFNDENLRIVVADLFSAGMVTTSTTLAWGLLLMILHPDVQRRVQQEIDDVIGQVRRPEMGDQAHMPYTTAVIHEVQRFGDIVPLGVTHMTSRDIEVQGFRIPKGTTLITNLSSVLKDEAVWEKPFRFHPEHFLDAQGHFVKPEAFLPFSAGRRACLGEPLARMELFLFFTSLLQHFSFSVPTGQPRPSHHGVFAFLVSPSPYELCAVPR
Chain of Cytochrome P450 2C19 (Homo sapiens) (P33261 whole entry, looked up): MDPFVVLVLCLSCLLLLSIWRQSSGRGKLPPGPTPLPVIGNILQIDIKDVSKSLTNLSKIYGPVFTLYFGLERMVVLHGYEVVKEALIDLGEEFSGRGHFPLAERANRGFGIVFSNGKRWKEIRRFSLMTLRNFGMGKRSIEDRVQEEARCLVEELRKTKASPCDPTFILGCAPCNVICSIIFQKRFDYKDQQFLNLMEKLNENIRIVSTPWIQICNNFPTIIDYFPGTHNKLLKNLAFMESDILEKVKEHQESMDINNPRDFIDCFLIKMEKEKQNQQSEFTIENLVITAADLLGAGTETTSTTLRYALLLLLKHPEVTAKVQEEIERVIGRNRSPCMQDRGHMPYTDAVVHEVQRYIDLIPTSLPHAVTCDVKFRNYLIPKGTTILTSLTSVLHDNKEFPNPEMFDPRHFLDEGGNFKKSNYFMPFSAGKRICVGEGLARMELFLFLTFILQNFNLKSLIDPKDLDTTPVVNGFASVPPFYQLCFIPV
Chain of Tyrosyl-DNA phosphodiesterase 1 (Homo sapiens) (Q9NUW8 whole entry, looked up): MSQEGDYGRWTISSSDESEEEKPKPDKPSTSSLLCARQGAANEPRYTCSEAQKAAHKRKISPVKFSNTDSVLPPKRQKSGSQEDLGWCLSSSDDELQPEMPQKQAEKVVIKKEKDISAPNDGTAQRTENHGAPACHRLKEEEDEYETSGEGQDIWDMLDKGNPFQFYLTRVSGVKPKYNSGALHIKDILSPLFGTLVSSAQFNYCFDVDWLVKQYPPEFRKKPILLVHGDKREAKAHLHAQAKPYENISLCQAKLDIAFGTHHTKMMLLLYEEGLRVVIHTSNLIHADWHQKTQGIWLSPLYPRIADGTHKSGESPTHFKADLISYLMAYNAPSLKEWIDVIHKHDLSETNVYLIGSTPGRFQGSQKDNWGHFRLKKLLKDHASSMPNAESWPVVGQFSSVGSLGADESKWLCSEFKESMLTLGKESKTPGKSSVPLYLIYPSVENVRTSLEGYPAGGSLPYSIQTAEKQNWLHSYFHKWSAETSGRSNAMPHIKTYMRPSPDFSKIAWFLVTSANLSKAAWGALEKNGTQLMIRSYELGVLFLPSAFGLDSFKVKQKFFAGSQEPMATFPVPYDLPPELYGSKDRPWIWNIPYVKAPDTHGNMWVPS
Chain of Glucocorticoid receptor (Homo sapiens) (P04150 whole entry, looked up, the tested form may be a part): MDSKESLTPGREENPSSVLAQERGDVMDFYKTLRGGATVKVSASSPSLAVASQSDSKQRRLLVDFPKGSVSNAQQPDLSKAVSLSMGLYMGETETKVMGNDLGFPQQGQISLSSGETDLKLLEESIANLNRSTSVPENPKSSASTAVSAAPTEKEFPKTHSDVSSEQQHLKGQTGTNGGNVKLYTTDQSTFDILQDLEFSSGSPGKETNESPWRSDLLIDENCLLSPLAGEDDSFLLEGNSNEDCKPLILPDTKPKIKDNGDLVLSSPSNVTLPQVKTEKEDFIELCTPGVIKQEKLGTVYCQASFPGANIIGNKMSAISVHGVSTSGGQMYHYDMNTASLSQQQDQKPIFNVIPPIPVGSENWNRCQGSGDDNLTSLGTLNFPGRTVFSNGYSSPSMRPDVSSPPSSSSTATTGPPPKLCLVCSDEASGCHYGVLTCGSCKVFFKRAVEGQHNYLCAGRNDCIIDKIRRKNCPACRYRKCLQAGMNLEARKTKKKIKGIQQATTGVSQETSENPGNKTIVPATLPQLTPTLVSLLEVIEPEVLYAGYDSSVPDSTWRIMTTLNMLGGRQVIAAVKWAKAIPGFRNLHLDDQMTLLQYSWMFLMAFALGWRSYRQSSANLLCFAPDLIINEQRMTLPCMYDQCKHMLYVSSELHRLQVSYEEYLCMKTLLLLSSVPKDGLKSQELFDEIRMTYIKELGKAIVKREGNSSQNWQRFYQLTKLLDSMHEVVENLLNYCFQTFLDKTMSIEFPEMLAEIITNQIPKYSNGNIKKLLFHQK

As for `CCc1oc(C(=O)O)cc1COC`, the Potency in assay [1] is 31.6 µM (active).
On to `CC(C)[C@@H](CC(=O)N[C@@H]1CCCC[C@H]1C(=O)N[C@H](CC(=O)N[C@@H](CCC(=O)O)CC(=O)O)Cc1ccccc1)NC(=O)C[C@H](Cc1c[nH]c2ccccc12)NC(=O)[C@@H]1CNCC[C@H]1N`, for which the Potency in assay [2] was above 46 µM. Also, the Potency result in assay [3], in assay [4], in assay [5] and in assay [6] was “inactive” in each case.
As for `CC(=O)c1ccc(NC(=O)c2ccc3nc(-c4ccco4)c(-c4ccco4)nc3c2)cc1`, in assay [1], the Potency was 7.08 µM (active).
Still for that read-out and setting: then `O=C(O)c1ccc2ncsc2c1`, with 39.8 µM (active); and `Cc1nc(SCC(=O)O)c(C#N)c2c1CCCC2`, with 8.91 µM (active).
As for `NCCC[C@@H](CC(=O)N[C@@H]1CCNC[C@H]1C(=O)N[C@H](CC(=O)N[C@@H](CCC(=O)O)CC(=O)O)Cc1ccccc1)NC(=O)C[C@H](Cc1c[nH]c2ccccc12)NC(=O)[C@@H]1CCCC[C@H]1N`, the Potency in assay [2] is above 46 µM. Further, the Potency result in assay [7], in assay [3], in assay [4], in assay [5] and in assay [6] was “inactive” throughout.
With `CC(C)[C@@H](CC(=O)N[C@@H]1CCCC[C@H]1C(=O)N[C@H](CC(=O)N[C@@H](CCC(=O)O)CC(=O)O)Cc1ccccc1)NC(=O)C[C@H](Cc1ccccc1)NC(=O)[C@@H]1CCCC[C@H]1N`, the Potency in assay [2] was above 46 µM. Also, the Potency result in assay [7], in assay [3], in assay [4], in assay [5] and in assay [6] was “inactive” in each case.
In the case of `NCCC[C@@H](CC(=O)N[C@@H]1CCCC[C@H]1C(=O)N[C@H](CC(=O)N[C@@H](CCC(=O)O)CC(=O)O)Cc1ccccc1)NC(=O)C[C@H](Cc1c[nH]c2ccccc12)NC(=O)[C@@H]1CCCC[C@H]1N`, the Potency in assay [2] was above 46 µM. The Potency entry in assay [3], in assay [5] and in assay [6] was “inactive” each time.
In the case of `COc1ccc2cc3cc(C(=O)NCc4cccs4)oc3nc2c1`, the Potency in assay [1] is 25.1 µM (active).
As to `Cc1ccc(S(=O)(=O)N(CC(=O)O)Cc2ccco2)cc1`, in assay [1], the Potency is 20 µM (active).
As to `NCCC[C@@H](CC(=O)N[C@@H]1CCCC[C@H]1C(=O)N[C@H](CC(=O)N[C@@H](CCC(=O)O)CC(=O)O)Cc1ccccc1)NC(=O)C[C@H](Cc1c[nH]c2ccccc12)NC(=O)[C@@H]1CNCC[C@H]1N`, the Potency is above 46 µM in assay [2] and 1.58 µM (active) in assay [3]. Further, the Potency entry in assay [4], in assay [5] and in assay [6] was “inactive” each time.
As for `CC(C)[C@@H](CC(=O)N[C@@H]1CCCC[C@H]1C(=O)N[C@H](CC(=O)N[C@@H](CCC(=O)O)CC(=O)O)Cc1ccccc1)NC(=O)C[C@H](Cc1ccccc1)NC(=O)[C@@H]1CNCC[C@H]1N`, the Potency in assay [2] is above 46 µM. For the same compound, the Potency entry in assay [7], in assay [5] and in assay [6] was “inactive” throughout.
For `Cc1cccc(N2CCN(S(=O)(=O)c3ccc4[nH]c(=O)c(=O)[nH]c4c3)CC2C)c1` (stereo not given), in assay [1], the Potency is 39.8 µM (active).
`NCCC[C@@H](CC(=O)N[C@@H]1CCCC[C@H]1C(=O)N[C@H](CC(=O)N[C@@H](CCC(=O)O)CC(=O)O)Cc1ccccc1)NC(=O)C[C@H](Cc1ccccc1)NC(=O)[C@@H]1CCCC[C@H]1N`: the Potency in assay [2] is above 46 µM. The Potency entry in assay [3], in assay [5] and in assay [6] was “inactive” in each case.
As to `CSc1ccccc1NC(=O)c1noc2c1CCC2`, in assay [1], the Potency was 126 µM (active).
For `CC(C)C[C@@H](CC(=O)N[C@H](CC(=O)N[C@@H]1CCNC[C@H]1C(=O)N[C@H](CC(=O)N[C@@H](CCC(=O)O)CC(=O)O)Cc1c[nH]c2ccccc12)C(C)C)NC(=O)[C@@H]1CCCC[C@H]1N`, the Potency in assay [2] was above 46 µM. Also, the Potency entry in assay [3] and in assay [5] was “inactive” each time.
